Assay results published in PubChem BioAssay (NCI).
This is part of a sample that, as a whole, favours compounds with a hit. Of some 83,000 tested, about 20% had one in any assay.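 Plates (96-well) were seeded with cells, treated with compound at one concentration, and incubated for 48 hours before percent growth was determined.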 A number with no mark means an inactive call. Calls of active or inactive are those of the source. The calls were made as follows: active = growth percent below 10; inactive = the rest.

How the values were obtained:
Assay in all cases: NCI-60 one-dose screen, 48 h (100 = growth as untreated, 0 = no growth, -100 = all killed)
Conditions in all cases: 10 µM unless noted
RPMI-8226 leukemia = system: RPMI-8226 leukemia
OVCAR-8 ovarian = system: OVCAR-8 ovarian
OVCAR-5 ovarian = system: OVCAR-5 ovarian
OVCAR-4 ovarian = system: OVCAR-4 ovarian
SK-OV-3 ovarian = system: SK-OV-3 ovarian
OVCAR-3 ovarian = system: OVCAR-3 ovarian
HS 578T breast = system: HS 578T breast
NCI/ADR-RES ovarian = system: NCI/ADR-RES ovarian
T-47D breast = system: T-47D breast
BT-549 breast = system: BT-549 breast
MDA-MB-435 melanoma = system: MDA-MB-435 melanoma
SW-620 colon = system: SW-620 colon
MCF7 breast = system: MCF7 breast
HCT-116 colon = system: HCT-116 colon
HCC-2998 colon = system: HCC-2998 colon
KM12 colon = system: KM12 colon
IGROV1 ovarian = system: IGROV1 ovarian

SMILES | growth (RPMI-8226 leukemia) | growth (OVCAR-8 ovarian) | growth (OVCAR-5 ovarian) | growth (OVCAR-4 ovarian) | growth (SK-OV-3 ovarian) | growth (OVCAR-3 ovarian) | growth (HS 578T breast) | growth (NCI/ADR-RES ovarian) | growth (T-47D breast) | growth (BT-549 breast) | growth (MDA-MB-435 melanoma) | growth (SW-620 colon) | growth (MCF7 breast) | growth (HCT-116 colon) | growth (HCC-2998 colon) | growth (KM12 colon) | growth (IGROV1 ovarian)
COc1cccc2c1C(=O)c1c(O)c3c(c(O)c1C2=O)CC(O)(/C(C)=N/NC(=O)CCCCC(=O)N/N=C(\C)C1(O)Cc2c(O)c4c(c(O)c2C(OC2CC(N)C(O)C(C)O2)C1)C(=O)c1c(OC)cccc1C4=O)CC3OC1CC(N)C(O)C(C)O1 (stereo not given) | -66% [5 µM] (active) | 5% [5 µM] (active) | 7.09% [5 µM] (active) | -9.94% [5 µM] (active) | -7% [5 µM] (active) | -37.2% [5 µM] (active) | -40.4% [5 µM] (active) | 75.6% [5 µM] | -16.2% [5 µM] (active) | -21.6% [5 µM] (active) | -87.6% [5 µM] (active) | -32.3% [5 µM] (active) | 2.23% [5 µM] (active) | -3.01% [5 µM] (active) | -53.9% [5 µM] (active) | -21.6% [5 µM] (active) | –
COc1ccc2c(c1)O/C(=C\c1cccc(OCC(=O)Nc3nc(C)c(C)s3)c1)C2=O | -59.8% (active) | 15.1% | 12.7% | 67.8% | 101% | -33.1% (active) | 42.9% | -10.7% (active) | 75.7% | -81.9% (active) | 80% | -39% (active) | 93.8% | 66.6% | – | 1.92% (active) | –
COc1cc(C2CC(c3cc(OC)c(OCCCOc4ccc(-n5c(/C=C/c6ccccc6)nc6ccccc6c5=O)cc4)c(OC)c3)=NO2)cc(OC)c1OC (stereo not given) | -9.38% (active) | 104% | 105% | 87% | 114% | 118% | 108% | 107% | 108% | 118% | 110% | 104% | 97.4% | 106% | 105% | 122% | –
CC(C)=C[C@@H]1c2c(c3ccccc3n(C)c2=O)O[C@H]2c3c(c4ccccc4n(C)c3=O)OC(C)(C)[C@@H]12 | -36.8% (active) | 90.4% | 98.7% | 64.9% | 118% | 91.9% | 93.2% | 75.4% | 57.7% | 54.7% | 83.9% | 89.9% | 69.8% | 81.6% | 82.7% | 89.1% | –
COc1ccc(N=C(c2ccccc2)C2C(=O)c3ccccc3C2=O)cc1 | 37.2% | 83.3% | 104% | 77.3% | 108% | – | 86.9% | 91.9% | 78% | 74.3% | 58.6% | 71.4% | 84.6% | 81.2% | 112% | 100% | –
COc1ccc2c(c1)C(=O)/C(=C/c1ccc(OCC(=O)Nc3nccs3)cc1)O2 | -53.8% (active) | 19.1% | -31.5% (active) | 48.3% | 37.9% | -24.4% (active) | 56.2% | 56.9% | 75.2% | -84.2% (active) | 92.5% | -24% (active) | 59.8% | – | 113% | 21.3% | –
COc1ccc2c(c1)O/C(=C\c1cccc(OCC(=O)Nc3nc4ccccc4s3)c1)C2=O | 53.4% | 5.46% (active) | 95.7% | 81.7% | 99.1% | 88.6% | 93.8% | -60.1% (active) | 62.1% | -51.7% (active) | 96.5% | 79% | 73.7% | 76.5% | – | 88.2% | –
CCOP(=O)(OCC)C1CP(=O)(c2ccccc2)CC(C)=C1Cl (stereo not given) | 69.6% | 85.7% | 97.8% | 107% | 127% | 104% | 112% | 93.5% | 102% | 129% | 110% | 105% | 102% | 91.5% | 102% | 109% | –
Cn1c(I)c(C#C[Si](C)(C)C)c(=O)n(C(=O)c2ccccc2)c1=O | -9.86% (active) | -20.6% (active) | 60.9% | 39.5% | 101% | 14.2% | 41% | 88.1% | 17.8% | 42.8% | 53.9% | -83.4% (active) | -18.9% (active) | – | 0.121% (active) | 57.3% | –
COc1cc(/C=C/C(=O)N2CCN(C(=O)c3cc(OC)c(OC)c(OC)c3)CC2)ccc1OCCCN1C(=O)c2cccc3cccc(c23)C1=O | 21.6% | 50.6% | 107% | 77.9% | 121% | 73.5% | 38.6% | 68.9% | 61.9% | 108% | 95.6% | 100% | 90.4% | 81.4% | 99.7% | 79.6% | –
CNC(=O)CCN1CCN(CC/C=C2\c3ccccc3Sc3ccc(Cl)cc32)CC1 | 70.1% | 88.5% | 96.3% | 105% | 122% | 57.8% | 65.4% | 98.3% | 85% | 91.5% | 72.3% | 86.9% | 73.2% | 68.8% | 83.6% | 62.3% | –
O=c1[nH]c2ccccc2n1C1CCN(CCOc2ccccc2)CC1 | 41.5% | 79% | 104% | 66.7% | 91.8% | 65.4% | – | 94.1% | 87.5% | 90.3% | 97.7% | 103% | 81.3% | 84.7% | 98.5% | 96.9% | –
CN(C)CC1=NC2SC=C(c3ccccc3)C2C(=O)N1CC#N (stereo not given) | 49.6% | 97.1% | 89.7% | 85.3% | 119% | 110% | 118% | 98.1% | 86.8% | 118% | 95.3% | 104% | 121% | 103% | 97.5% | 101% | –
CSc1n(Cc2ccc3ccccc3c2)c(C)c[n+]1Cc1ccc2ccccc2c1 | -38.3% (active) | -3.48% (active) | 6.94% (active) | -7.94% (active) | 5.34% (active) | – | – | 78.4% | 0.45% (active) | -23.4% (active) | -66.2% (active) | 0.772% (active) | -62.8% (active) | -0.907% (active) | -91.1% (active) | -82.5% (active) | -55.6% (active)
O=C1Nc2ccc(F)cc2C12Nc1cc(Cl)ccc1S2 (stereo not given) | 32.9% | 96.9% | 121% | 77.9% | 83.8% | 82.8% | 94.4% | 93.4% | 40% | 67.7% | 97.5% | 106% | 60.3% | 85.7% | 99.5% | 90.5% | –
c1ccc(-c2nc([P+](c3ccccc3)(c3ccccc3)c3ccccc3)c(N3CCOCC3)o2)cc1 | -28.5% (active) | 1.55% (active) | 11.1% | 11.4% | – | 11% | 24.9% | 92.8% | -3.03% (active) | -5.41% (active) | -1.04% (active) | 14.4% | 2.94% (active) | 2.08% (active) | 26.5% | -1.22% (active) | 16.7%
C(=N\Nc1ncc(-c2cc3cc4c(cc3o2)OCO4)s1)/c1ccco1 | 30.9% | 23.7% | 58% | 32.5% | – | 8.65% (active) | 70.6% | 34.7% | 35.2% | 48.6% | 69% | 2.26% (active) | 13.7% | -13.6% (active) | 62.7% | 15.8% | 30.2%
CCOC(=O)c1ccc(N2NC(=O)/C(=C/c3ccc([N+](=O)[O-])o3)C2=O)cc1 | 90.7% | 97.9% | 108% | 110% | 117% | 88.7% | 113% | 111% | 109% | 99.7% | 109% | 106% | 89.4% | – | 103% | 106% | –
O=c1c2c3c(sc2n2c(-c4cn(-c5ccccc5)nc4-c4ccc(Cl)cc4)nnc2n1Cc1ccccc1)CCCC3 | 94.1% | 97.1% | 103% | 95.5% | 109% | 103% | 96.9% | 101% | 81.8% | 103% | – | 110% | 75.4% | 92.6% | 99.1% | 103% | –
